Source: PubChem BioAssay AID1619 (SRMLSC, 2009)
Among all 220,000 compounds or so, about 830 (0.38%) were called active. These entries were drawn from the full list. Entries with a potency or affinity are not part of this list. A number with no mark means an inactive call.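 How the source made its calls: active means compound inhibiting the enzyme by more than half at any dose during confirmatory dose-response retesting; inconclusive means strong single-dose inhibitors picked by rank but not retested; inactive means the rest.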

biological target: Leucine aminopeptidase (Plasmodium falciparum (isolate 3D7)) (UniProt Q8IL11); assay: P. falciparum M17LAP inhibitors, primary screen, biochemical, fluorogenic H-Leu-NHMec substrate, 1536-well (AID 1619); conditions: recombinant M17LAP, H-Leu-NHMec fluorogenic kinetic assay; at 30 µM; active compounds read high;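 further: plate controls were full reaction with DMSO carrier for no effect and no enzyme background for full effect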
Sequence (Q8IL11 whole entry, looked up): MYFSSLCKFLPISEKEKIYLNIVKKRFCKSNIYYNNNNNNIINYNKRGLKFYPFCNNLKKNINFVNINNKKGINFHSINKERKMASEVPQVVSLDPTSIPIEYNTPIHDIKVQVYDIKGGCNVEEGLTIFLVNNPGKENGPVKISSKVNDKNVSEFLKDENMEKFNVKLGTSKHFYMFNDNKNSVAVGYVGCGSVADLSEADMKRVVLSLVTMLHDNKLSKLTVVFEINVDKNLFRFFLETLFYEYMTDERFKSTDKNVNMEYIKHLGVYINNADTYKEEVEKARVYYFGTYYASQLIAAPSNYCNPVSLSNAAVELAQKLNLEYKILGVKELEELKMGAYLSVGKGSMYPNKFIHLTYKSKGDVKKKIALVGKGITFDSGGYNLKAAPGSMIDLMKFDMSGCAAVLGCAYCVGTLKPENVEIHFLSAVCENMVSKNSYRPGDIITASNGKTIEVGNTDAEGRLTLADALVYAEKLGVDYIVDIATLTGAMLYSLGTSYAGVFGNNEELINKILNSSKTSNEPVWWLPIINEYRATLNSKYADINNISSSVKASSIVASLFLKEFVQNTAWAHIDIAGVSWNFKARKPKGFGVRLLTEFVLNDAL

SMILES | inhibition [%]
CCCn1c(SCC(=O)NC(=O)Nc2ccc(C)cc2C)n[nH]c1=O | -6.72
O=C(Cn1ccc([N+](=O)[O-])n1)NCCc1c[nH]c2ccccc12 | -5.35
C=CCn1c(=O)c2ccccc2n2c(SCC(=O)Nc3sc(C(=O)N(CC)CC)c(C)c3C(=O)OCC)nnc12 | 1.64
O=C(N/N=C/c1ccc2c(c1)OCO2)c1cc(-c2ccc(F)cc2)nc2ccccc12 | 8.91
CCCCn1nnnc1NCc1ccc(N2CCCC2)cc1 | 2.89
COc1cccc(-n2cn[nH]c2=S)c1 | -0.99
O=C(NC1CCCC1)C(c1ccc(N2CCOCC2)cc1)N(Cc1ccco1)C(=O)c1ccco1 (stereo unspecified) | 6.04
COCC(=O)OCC(=O)c1cc(C)n(-c2ccc(Br)cc2)c1C | 1.88
CCC(=O)OCC(=O)c1cc(C)n(-c2ccc(Br)cc2)c1C | 0.2
Cc1ccc(-n2c(C)cc(C(=O)COc3c(CO)cc(F)cc3CO)c2C)cc1C | 11.4
CCOC(=O)c1cc(C)n(-c2ccc(OC)c(OC)c2)c1C | 0.75
COc1cc(C(=O)Nc2ccccc2-c2nnn(CC(N)=O)n2)cc(OC)c1OC | -3.22
C=CCn1c(-c2cccnc2Cl)nc2cc(Cl)c(Cl)cc21 | -5.48
Cc1noc(C)c1C(=O)NCCCc1ccccc1 | 6.89
Cc1cc(C(=O)OCC(=O)N2c3ccccc3CC2C)c(C)o1 (stereo unspecified) | -1.01
Cc1cc(C(=O)OCC(=O)N2CC(C)CC(C)C2)c(C)o1 (stereo unspecified) | 40.9
O=C(O)c1cc2c(ccc3ccccc32)o1 | 6.36
O=C(CN1C(=O)C2C3C=CC(C3)C2C1=O)NCc1ccccc1 (stereo unspecified) | 18.9
Cc1nn(C)c(C)c1S(=O)(=O)N1CCC(C(=O)NCC2COc3ccccc3O2)CC1 (stereo unspecified) | 17.1
O=C(CCC1COc2ccccc2O1)NCC1COc2ccccc2O1 (stereo unspecified) | 15.9
CCC1Oc2ccc(C)cc2N(CC(=O)NCC2COc3ccccc3O2)C1=O (stereo unspecified) | 16.1
O=C(Cn1ccc2ccccc2c1=O)NCC1COc2ccccc2O1 (stereo unspecified) | 10.9
Cn1c(=O)oc2cc(S(=O)(=O)N3CCC(C(=O)NCC4COc5ccccc5O4)CC3)ccc21 (stereo unspecified) | 3.08
Cn1c(=O)cc(SCC(=O)NCC2COc3ccccc3O2)c2ccccc21 (stereo unspecified) | -4.89
Cn1c(C(=O)O)c(CC(=O)Nc2ccc3c(c2)OCCO3)c2ccccc21 | -6.24
CCOc1ccc(NC(=O)CSc2nc3c([nH]c4ccccc43)c(=O)n2C)cc1 | 1.51
